PubChem BioAssay (Tox21)
Results filed as inconclusive are left out. Active and inactive are the calls of the source. Unless noted, the call rests on the fitted dose curve; in most records, active means well fitted curve in the direction sought with a large enough effect in the repeat runs; inconclusive means weak or mixed curves; inactive means no such curve, though single readings can be large; an effect the other way counts as inactive or inconclusive.

Key:
[1] = qHTS assay to identify small molecule antagonists of the retinoid acid receptor (RAR) signaling pathway - cell viability counter screen (AID 1159551); further: nearly all actives have a fitted effect of over 35% in size
Procedure, shortened: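 Following overnight attachment, C3RL4 reporter cells received DMSO-dissolved compounds and then retinol (1 uM final). Six hours later at 37 C, ATP content was measured by CellTiter-Glo luminescence.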

[2] = qHTS assay to identify small molecule antagonists of the retinoic acid receptor (RAR) signaling pathway (AID 1159552; further: nearly all actives have a fitted effect of over 50% in size)
Procedure, shortened: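 Quantitative HTS in C3RL4 RARE-luciferase reporter cells. Compounds were added with 1 uM (final) retinol; luminescence was read after 6 hr.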

[3] = qHTS assay to identify small molecule agonists of the retinoic acid receptor (RAR) signaling pathway (AID 1159553)
Procedure, shortened: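 Cell line C3RL4, RARE luciferase reporter. Treatment: compounds in DMSO, 6 hr, 37 C, 5% CO2, after overnight plating. Detection: luminescence, 30 min RT after reagent.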

[4] = qHTS assay to identify small molecule antagonists of the estrogen related receptor (ERR) signaling pathway from Tox21 library - cell viability counter screen (AID 1224834); further: nearly all actives have a fitted effect of over 30% in size
Procedure, shortened: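 Viability readout (CellTiter-Fluor fluorescence, 30 min at 37 C) multiplexed with the ERR assay; cells treated 17.5 h at 37 C with compounds delivered in DMSO.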

[5] = biological target: Luciferin 4-monooxygenase (Photinus pyralis) (UniProt P08659); assay: qHTS assay to identify small molecule inhibitors of firefly luciferase (AID 1224835); further: nearly all actives have a fitted effect of over 25% in size
Procedure, shortened: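 Biochemical qHTS: compounds run as interplate titrations against purified firefly enzyme, with D-luciferin and ATP each at its KM concentration. Light output recorded by CCD imaging.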

[6] = qHTS assay to identify small molecule agonists of the constitutive androstane receptor (CAR) signaling pathway - cell viability counter screen (AID 1224836); further: nearly all actives have a fitted effect of over 45% in size
Procedure, shortened: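 Counter screen multiplexed with the CAR reporter readout: HepG2 cells co-transfected with hCAR and the CYP2B6-2.2kb construct receive a 15-concentration compound series and 0.75 uM PK11195 (final), then CellTiter-Fluor fluorescence is read after 23 h.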

[7] = qHTS assay to identify small molecule antagonists of the constitutive androstane receptor (CAR) signaling pathway - cell viability counter screen (AID 1224837); further: nearly all actives have a fitted effect of over 45% in size
Procedure, shortened: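 Fluorescence from CellTiter-Fluor served as the viability signal. Human hepatoma HepG2 cells stably bearing hCAR and CYP2B6-2.2kb received compound plus CITCO (50 nM final) for 23 hr.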

[8] = biological target: Nuclear receptor subfamily 1 group I member 3 (Homo sapiens) (UniProt Q14994); assay: qHTS assay to identify small molecule antagonists of the constitutive androstane receptor (CAR) signaling pathway (AID 1224838);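 further: HepG2 cells stably expressing hCAR with CYP2B6 luciferase reporter stimulated by CITCO; nearly all actives have a fitted effect of over 40% in size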
Procedure, shortened: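 Quantitative HTS in double-stable HepG2-CYP2B6-hCAR cells. After 4 h plating, cells get compound (15 concentrations) and CITCO at 50 nM final, incubate 24 h at 37 C, then ONE-Glo luminescence is read.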

[9] = biological target: Nuclear receptor subfamily 1 group I member 3 (Homo sapiens) (UniProt Q14994); assay: qHTS assay to identify small molecule agonists of the constitutive androstane receptor (CAR) signaling pathway (AID 1224839); further: nearly all actives have a fitted effect of over 15% in size
Procedure, shortened: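 A 15-concentration quantitative screen uses HepG2 cells co-transfected stably with human CAR and CYP2B6-2.2kb reporter. Treatment lasts 24 h with 0.75 uM PK11195 final present; ONE-Glo luminescence is the signal.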

[10] = qHTS assay to identify small molecule antagonists of the estrogen related receptor signaling pathway with the pleiotropic PPARgamma coactivator (PGC) from Tox21 10K library - cell viability counter screen (AID 1224840; active means well fitted cell-killing curve with a large enough effect in the repeat runs, not every such curve was filed as active; further: nearly all actives have a fitted effect of over 40% in size)
Procedure, shortened: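 Compounds in DMSO, alongside positive and negative controls, were pinned onto PGC/ERR cells (2,000 per well). Exposure lasted 17.5 hours at 37 C, followed by a 30-minute CellTiter-Fluor incubation and fluorescence reading.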

[11] = qHTS assay to identify small molecule agonists of the estrogen related receptor signaling pathway with the pleiotropic PPARgamma coactivator (PGC) from Tox21 10K library (AID 1224842); further: nearly all actives have a fitted effect of over 15% in size
Procedure, shortened: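 PGC/ERR reporter cell line, 2,000 cells per well, incubated 6 h at 37 C before 23 nL compound in DMSO was added. After 18 h at 37 C, One-Glo luminescence read following 30 min at room temperature.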

[12] = qHTS assay to identify small molecule agonists of the hypoxia (HIF-1) signaling pathway - cell viability counter screen (AID 1224844; calls by dose curve; further: nearly all actives have a fitted effect of over 50% in size)
Procedure, shortened: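 Luminescent ATP content (CellTiter-Glo, 30 min, room temperature) served as the viability measure in HRE-bla ME-180 cells exposed to compounds for 17 hrs in low-serum medium (0.5% dialyzed FBS).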

[13] = qHTS assay to identify small molecule agonists of H2AX (AID 1224845; active means well fitted activation curve with a large enough effect in the signal ratio in the repeat runs, not every such curve was filed as active; the % refers to the signal ratio)
Procedure, shortened: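 Wild-type CHO-K1 cells, plated overnight, exposed 3hr at 37C to 15 concentrations (0.76% DMSO final). Lysed, then HTRF anti-pH2AX (S139) cryptate and anti-H2AX-d2 antibodies, 24 hr room temperature; 665/620 nm emission read.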

[14] = qHTS assay to identify small molecule agonists of the hypoxia (HIF-1) signaling pathway (AID 1224846; active means well fitted activation curve with a large enough effect in the signal ratio in the repeat runs, not every such curve was filed as active; the % refers to the signal ratio)
Procedure, shortened: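 Measured by blue/green FRET after loading CCF4-AM: beta-lactamase expressed from a hypoxia response element in ME-180 cells. Test agents were delivered in DMSO and left 17 hrs; cells had been plated 5 hrs earlier in low-serum (0.5% dialyzed FBS) medium.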

[15] = qHTS assay to identify small molecule agonists of H2AX - cell viability counter screen (AID 1224847; calls by dose curve; further: top concentration of the series differs between compounds; nearly all actives have a fitted effect of over 30% in size)
Procedure, shortened: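 We seed wild-type CHO-K1 cells overnight, treat them for 3 hr at 37C with compounds in 15-concentration series, and quantify remaining viability by CellTiter-Glo luminescence.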

[16] = qHTS assay to identify small molecule antagonists of the estrogen related receptor (ERR) signaling pathway from Tox21 library (AID 1224848); further: nearly all actives have a fitted effect of over 50% in size
Procedure, shortened: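 ERR reporter cell line (from NTP) seeded 2,000 cells/well, rested 6 h at 37 C/5% CO2, then pin-dosed with compounds in DMSO. After 18 h at 37 C, ONE-Glo added; luminescence read after 30 min at room temperature.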

[17] = qHTS assay to identify small molecule agonists of the estrogen related receptor (ERR) signaling pathway from Tox21 library (AID 1224849; calls by dose curve; further: nearly all actives have a fitted effect of over 15% in size); details: ERR reporter cell line, ONE-Glo luciferase, 18 h; at 92.4 µM (top of the series) unless noted
Procedure, shortened: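 We plated ERR reporter cells, waited 6 h, added compounds in DMSO by pin tool and incubated them 18 h at 37 C. ONE-Glo was then added and luminescence read after 30 min.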

[18] = qHTS RealTime-Glo MT Cell Viability Assay in HepG2 cells - 24 hour (AID 1224867); further: nearly all actives have a fitted effect of over 50% in size
Procedure, shortened: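 HepG2 suspension premixed with RealTime-Glo reagents is plated at 600 cells per well and left 5 h at 37 C/5% CO2. Compounds in DMSO then go in, and bioluminescence reflecting viable cell number is recorded over 40 h.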

[19] = qHTS assay to identify small molecule antagonists of the estrogen related receptor signaling pathway with the pleiotropic PPARgamma coactivator (PGC) from Tox21 10K library (AID 1224841; call rule not given here)
Procedure, shortened: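 Compound exposure ran 18 hours at 37 C in PGC/ERR cells (2,000/well) that had first rested 6 hours in a 37 C/5% CO2 incubator. Luciferase activity was then detected with One-Glo after a 30-minute room-temperature step.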

[20] = biological target: Thyrotropin receptor (Homo sapiens) (UniProt P16473); assay: qHTS assay to identify small molecule agonists of the thyroid stimulating hormone receptor (TSHR) signaling pathway (AID 1224843; calls by dose curve; further: nearly all actives have a fitted effect of over 45% in size)
Procedure, shortened: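 TSHR-HEK293 cells in agonist mode, 30 min room-temperature step, then cAMP measured by competitive HTRF (cAMP-d2 with anti-cAMP cryptate) after 1 h at room temperature. Tested at 15 concentrations in triplicate.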
On the % scale 0 is the no-effect control and ±100 the full control effect.

Chain of Luciferin 4-monooxygenase (Photinus pyralis) (P08659 whole entry, looked up): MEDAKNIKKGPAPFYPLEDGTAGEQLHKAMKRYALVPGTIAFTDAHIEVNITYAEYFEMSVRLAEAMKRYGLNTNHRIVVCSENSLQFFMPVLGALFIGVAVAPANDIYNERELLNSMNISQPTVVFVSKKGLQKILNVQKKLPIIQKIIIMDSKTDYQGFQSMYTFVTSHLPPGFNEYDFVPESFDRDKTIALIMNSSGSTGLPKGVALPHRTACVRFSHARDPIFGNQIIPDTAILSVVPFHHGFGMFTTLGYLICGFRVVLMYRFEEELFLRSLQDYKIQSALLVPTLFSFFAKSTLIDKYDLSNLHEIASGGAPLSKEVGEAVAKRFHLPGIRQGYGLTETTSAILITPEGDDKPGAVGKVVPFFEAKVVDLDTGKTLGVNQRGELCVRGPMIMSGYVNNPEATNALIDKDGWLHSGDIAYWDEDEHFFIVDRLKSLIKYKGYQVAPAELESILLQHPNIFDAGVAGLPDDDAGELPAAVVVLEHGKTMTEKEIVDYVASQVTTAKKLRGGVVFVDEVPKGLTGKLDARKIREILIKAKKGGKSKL
Chain of Thyrotropin receptor (Homo sapiens) (P16473 whole entry, looked up): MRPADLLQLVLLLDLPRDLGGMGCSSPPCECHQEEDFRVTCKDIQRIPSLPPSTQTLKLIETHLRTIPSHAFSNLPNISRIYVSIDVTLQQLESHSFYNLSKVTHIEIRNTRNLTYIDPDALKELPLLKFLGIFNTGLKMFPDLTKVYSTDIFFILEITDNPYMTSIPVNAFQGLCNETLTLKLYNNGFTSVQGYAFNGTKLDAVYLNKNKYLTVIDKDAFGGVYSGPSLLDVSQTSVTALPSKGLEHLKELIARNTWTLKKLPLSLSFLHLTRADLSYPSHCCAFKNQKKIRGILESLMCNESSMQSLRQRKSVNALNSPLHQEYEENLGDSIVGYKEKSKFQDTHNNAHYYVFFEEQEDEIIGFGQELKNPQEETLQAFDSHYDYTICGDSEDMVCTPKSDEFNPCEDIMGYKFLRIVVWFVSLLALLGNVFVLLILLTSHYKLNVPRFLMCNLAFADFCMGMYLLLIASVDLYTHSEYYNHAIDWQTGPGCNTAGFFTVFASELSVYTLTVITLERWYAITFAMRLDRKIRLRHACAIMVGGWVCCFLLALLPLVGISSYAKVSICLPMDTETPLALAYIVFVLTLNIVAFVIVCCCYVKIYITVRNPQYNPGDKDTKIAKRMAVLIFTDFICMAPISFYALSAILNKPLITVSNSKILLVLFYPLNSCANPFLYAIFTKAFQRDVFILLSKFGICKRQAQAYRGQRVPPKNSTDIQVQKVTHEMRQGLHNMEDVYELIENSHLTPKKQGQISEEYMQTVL
Chain of Nuclear receptor subfamily 1 group I member 3 (Homo sapiens) (Q14994 whole entry, looked up): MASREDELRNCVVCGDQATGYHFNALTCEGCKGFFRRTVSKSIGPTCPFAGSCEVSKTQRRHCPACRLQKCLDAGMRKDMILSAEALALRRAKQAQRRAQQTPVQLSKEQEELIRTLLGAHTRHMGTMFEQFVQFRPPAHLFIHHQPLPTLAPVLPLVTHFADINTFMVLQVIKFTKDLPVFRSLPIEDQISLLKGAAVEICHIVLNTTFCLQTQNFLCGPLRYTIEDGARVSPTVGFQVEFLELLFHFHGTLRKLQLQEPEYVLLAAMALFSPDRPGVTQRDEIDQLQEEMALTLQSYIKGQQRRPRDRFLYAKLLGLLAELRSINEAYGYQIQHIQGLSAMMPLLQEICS

Cc1ccccc1OCC(=O)O
inactive: outcome [1] | outcome [2] | Potency [3] | outcome [4] | Potency [5] | outcome [6] | outcome [7] | outcome [8] | Potency [9] | outcome [10] | Potency [11] | outcome [12] | outcome [13] | outcome [14] | outcome [15] | outcome [16] | activity change, positive = activation [17] 0.72% | outcome [18]

Cc1cc(C)c(C)c(C)c1
inactive: outcome [1] | outcome [2] | Potency [3] | outcome [4] | Potency [5] | outcome [6] | outcome [7] | outcome [8] | Potency [9] | outcome [10] | Potency [19] | Potency [11] | outcome [12] | outcome [13] | outcome [14] | outcome [15] | outcome [16] | activity change, positive = activation [17] 5.28% | outcome [18]

CCCCN(CCCC)CCCCCCN(CCCC)CCCC
inactive: outcome [1] | outcome [2] | Potency [3] | outcome [4] | Potency [5] | outcome [6] | outcome [7] | outcome [8] | Potency [9] | outcome [10] | Potency [20] | outcome [12] | outcome [13] | outcome [14] | outcome [18]

C[n+]1ccccc1/C=N/O
inactive: outcome [1] | outcome [2] | Potency [3] | outcome [4] | Potency [5] | outcome [6] | outcome [7] | outcome [8] | Potency [9] | outcome [10] | Potency [19] | Potency [11] | Potency [20] | outcome [12] | outcome [13] | outcome [15] | outcome [16] | activity change, positive = activation [17] 0.0992% [at 42.5 µM] | outcome [18]

CCOCCOCCOC(C)=O
inactive: outcome [1] | outcome [2] | Potency [3] | outcome [4] | Potency [5] | outcome [6] | outcome [7] | outcome [8] | Potency [9] | outcome [10] | Potency [20] | outcome [12] | outcome [13] | outcome [14] | outcome [15] | outcome [18]

CCCCC(CC)CCC(CC(C)C)OS(=O)(=O)O (centres undefined)
inactive: outcome [1] | outcome [2] | Potency [3] | outcome [4] | Potency [5] | outcome [6] | outcome [7] | outcome [8] | Potency [9] | outcome [10] | Potency [20] | outcome [12] | outcome [13] | outcome [14] | outcome [15] | outcome [18]

OCCC(F)(F)C(F)(F)C(F)(F)C(F)(F)C(F)(F)C(F)(F)F
inactive: outcome [1] | outcome [2] | Potency [3] | outcome [4] | Potency [5] | outcome [6] | outcome [7] | outcome [8] | Potency [9] | outcome [10] | Potency [20] | outcome [12] | outcome [13] | outcome [14] | outcome [15] | outcome [18]
